In PubChem BioAssay (NCI):
The panel holds about 79,000 compounds, 15% with a hit somewhere; the sample as a whole holds those more often. Values without a mark were called inactive. Calls of active or inactive are those of the source. Cut-off read from the data, not from the text of the source: active = growth inhibition above about 70%; inactive = the rest.

Key:
[1] = NCI Yeast Anticancer Drug Screen. Data for the rad50 strain (AID 155);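 note: 0% = growth of vehicle-only cultures of the same strain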; conditions: S. cerevisiae rad50 strain growth inhibition, active compounds read high
In short: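 Inhibition values express reduced yeast growth in compound-treated cultures relative to vehicle-treated controls.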

[2] = NCI Yeast Anticancer Drug Screen. Data for the mec2-1 strain (AID 157); conditions: S. cerevisiae mec2-1 strain, active compounds read high
In short: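 Growth inhibition is read against vehicle-treated controls after compound exposure of the mec2-1 yeast strain, which is defective in DNA damage repair or cell cycle control.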

[3] = NCI Yeast Anticancer Drug Screen. Data for the sgs1 mgt1 strain (AID 161);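 note: 0% = growth of cultures given vehicle only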; conditions: S. cerevisiae sgs1 mgt1 strain, active compounds read high
In short: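 Yeast cells carrying a defined DNA-repair defect were exposed to test compounds. Growth inhibition was measured relative to vehicle-treated controls.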

[4] = NCI Yeast Anticancer Drug Screen. Data for the cln2 rad14 strain (AID 165);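 note: 0% = growth equal to vehicle treated cultures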; conditions: S. cerevisiae cln2 rad14 strain, active compounds read high
In short: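 Growth inhibition, relative to vehicle-treated controls, is the read-out. The test organism is a yeast strain with defined genetic alterations, cln2 rad14.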

[5] = NCI Yeast Anticancer Drug Screen. Data for the bub3 strain (AID 167); conditions: S. cerevisiae bub3 mutant strain, active compounds read high
In short: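 Steps: expose the mutant yeast strain to compound; grow alongside vehicle-treated cultures; measure growth; express inhibition against the vehicle cultures.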

[6] = NCI Yeast Anticancer Drug Screen. Data for the mlh1 rad18 strain (AID 175); conditions: S. cerevisiae mlh1 rad18 strain growth inhibition, active compounds read high
In short: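 Cells of a genetically altered yeast strain, deficient in DNA damage repair, were treated with compound. Their growth was then compared with that of vehicle-treated cultures to give inhibition.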

[7] = at 5.0 µM (retest, dose inferred, filed as 0.5)
[8] = at 50.0 µM (retest, dose inferred, filed as 5.0)

| SMILES | growth inhibition [1, 7] | growth inhibition [1, 8] | growth inhibition ([1]; at 50.0 µM) | growth inhibition [2, 7] | growth inhibition [2, 8] | growth inhibition ([2]; at 50.0 µM) | growth inhibition [3, 7] | growth inhibition [3, 8] | growth inhibition ([3]; at 50.0 µM) | growth inhibition [4, 7] | growth inhibition [4, 8] | growth inhibition ([4]; at 50.0 µM) | growth inhibition [5, 7] | growth inhibition [5, 8] | growth inhibition ([5]; at 50.0 µM) | growth inhibition [6, 7] | growth inhibition [6, 8] | growth inhibition ([6]; at 50.0 µM) |
| --- | --- | --- | --- | --- | --- | --- | --- | --- | --- | --- | --- | --- | --- | --- | --- | --- | --- | --- |
| O=C1C(Cl)=C(Cl)C(=O)C2=C1CC(Cl)C(Cl)C2 (configuration not stated) | 87% (active) | 98% (active) | 99.3% (active) | 90% (active) | 99% (active) | 99.3% (active) | 91% (active) | 97% (active) | 99.5% (active) | 37% | 99% (active) | 99% (active) | 96% (active) | 98% (active) | 99.3% (active) | 95% (active) | 99% (active) | 99.2% (active) |
| CC(=O)c1cccc([N+](=O)[O-])c1 | -2% | 5% | 27.4% | -2% | 2% | -9.25% | -1% | 2% | 24.4% | -1% | -2% | 44.9% | 1% | 7% | 9.25% | -3% | 3% | 9% |
| O=C(CCCO)N/N=C\c1ccc([N+](=O)[O-])s1 | 5% | 31% | 18.8% | -7% | 23% | -3.55% | 8% | 39% | 31.8% | -2% | 20% | 72.2% (active) | -1% | 17% | 5.5% | 12% | 74% (active) | 62.2% |
| O=c1c2[nH]c3cccc(Cl)c3c2cnn1-c1ccc(F)cc1 | 4% | 47% | 96.7% (active) | 2% | 74% (active) | 97.2% (active) | 9% | 35% | 96.6% (active) | 2% | 85% (active) | 94.5% (active) | 2% | 53% | 98% (active) | -2% | 79% (active) | 97% (active) |
| COc1cc2c(cc1OC)[C@H]1C(=O)c3cc4c(cc3[C@H]1N(C)C2=O)OCO4 | -1% | 0% | 10.3% | 1% | -2% | 11.9% | -8% | -4% | -2.35% | -6% | -1% | 50.4% | -7% | 1% | 27.7% | 0% | -32% | 39.8% |
| Clc1ccc2c(NC3CCC(N4CCCCC4)CC3)ccnc2c1 (configuration not stated) | 99% (active) | 97% (active) | -13.2% | 90% (active) | 97% (active) | -25.6% | 93% (active) | 98% (active) | -24.1% | 76% (active) | 97% (active) | 27.1% | 94% (active) | 97% (active) | -79.4% | 98% (active) | 97% (active) | -16% |
| O=C(OC1=C(Br)C(=O)c2ccccc2C1=O)c1ccccc1 | 13% | 99% (active) | 74.5% (active) | 31% | 99% (active) | 60.2% | 32% | 98% (active) | 66.3% | 4% | 58% | -17% | 12% | 89% (active) | 12.1% | 38% | 98% (active) | 51.2% |
| Cc1cc(C)n2nc(N)c(C#N)c2c1C#N | -2% | 1% | 17.2% | 1% | 0% | 7.85% | 2% | 8% | 0.85% | -2% | 2% | 11.7% | -1% | -3% | 47.7% | -1% | 7% | 62% |
| S=C1NC2=C(CSC/C2=C\c2ccccc2)C(c2ccccc2)N1 (configuration not stated) | 10% | 96% (active) | 60.2% | -8% | 97% (active) | 58.2% | 8% | 97% (active) | 65.2% | 26% | 96% (active) | 68.8% | -45% | 96% (active) | 73.1% (active) | 35% | 97% (active) | 72.3% (active) |
| Cc1cc(NC(=S)SCc2ccc(Cl)cc2)ccc1F | 5% | 66% | 97.5% (active) | 1% | 70% (active) | 96% (active) | 2% | 95% (active) | 97.8% (active) | -7% | 99% (active) | 88% (active) | 19% | 97% (active) | 98.5% (active) | 2% | 89% (active) | 96.4% (active) |
| Oc1cc(-[n+]2ccc3ccccc3c2)c(O)c2ccccc12 | 10% | 70% (active) | 44.2% | -1% | 27% | 39.2% | 11% | 45% | 15.6% | -4% | -10% | -20.8% | 24% | 72% (active) | 64.5% | 16% | 46% | 54.1% |
| O=Cc1cc([N+](=O)[O-])ccc1O | 95% (active) | 99% (active) | 93.8% (active) | 98% (active) | 99% (active) | 96.7% (active) | 86% (active) | 99% (active) | 98.5% (active) | 96% (active) | 99% (active) | 74.2% (active) | 97% (active) | 99% (active) | 94.8% (active) | 98% (active) | 99% (active) | 97% (active) |
| CC1(C)CCN(CCOC(=O)C(c2ccccc2)C2C=CCCC2)C1 (configuration not stated) | -3% | 46% | 64.2% | 25% | 50% | 56.6% | 29% | 69% | 77% (active) | 3% | 32% | 73.7% (active) | 4% | 26% | 69.8% | 38% | 65% | 70% |
| Cc1cc(Cl)ccc1N1C(=O)C(=O)C(c2nc3ccccc3o2)C(=O)C1=O | 31% | 98% (active) | 86.3% (active) | 21% | 99% (active) | 64.7% | 38% | 98% (active) | 88.8% (active) | 31% | 98% (active) | 79.9% (active) | 22% | 96% (active) | 49.1% | 25% | 96% (active) | 87.8% (active) |
| CC(CCC(=O)O)(c1cc(Br)c(O)c(Br)c1)c1cc(Br)c(O)c(Br)c1 | 19% | 91% (active) | 90.8% (active) | -1% | 72% (active) | 90% (active) | -2% | 75% (active) | 81.5% (active) | -16% | 75% (active) | 92.4% (active) | -3% | 78% (active) | 88.6% (active) | -14% | 87% (active) | 90.4% (active) |
| CCCN(CCC)C(=O)C(C)C | 1% | -1% | 9.95% | 2% | -4% | -5.6% | -1% | -7% | -5.3% | 0% | -4% | 32.5% | -2% | -2% | -13.1% | 3% | -3% | 16.1% |
| O=C(O)/C(=C\c1ccc(Cl)cc1)c1ccc(C(F)(F)F)cc1[N+](=O)[O-] | 11% | 76% (active) | 94.1% (active) | 8% | 90% (active) | 97.5% (active) | 0% | 91% (active) | 96% (active) | 21% | 84% (active) | 97.6% (active) | 18% | 84% (active) | 96.8% (active) | 25% | 93% (active) | 98.2% (active) |
| NC(=S)n1nc(-c2ccccc2)c(N=Nc2ccccc2Cl)c1-c1ccccc1 | 3% | 84% (active) | 94.8% (active) | 0% | 58% | 55.5% | 1% | 83% (active) | 72.9% (active) | 21% | 92% (active) | 73.9% (active) | 16% | 92% (active) | 93.7% (active) | 2% | 71% (active) | 90.6% (active) |
| CNC(=O)OCc1c(-c2ccccc2)c(-c2ccccc2)n(-c2ccc(OC)cc2)c1COC(=O)NC | 26% | 96% (active) | 36.1% | 18% | 98% (active) | 78.3% (active) | 20% | 98% (active) | 82.2% (active) | 26% | 98% (active) | 84.9% (active) | 17% | 99% (active) | 80% (active) | 23% | 97% (active) | 91% (active) |
